We go through 94 compounds from PubChem BioAssay AID1918 (Vanderbilt High Throughput Screening Facility, 2009).

SMILES strings stand for the structures. About 2,500 (1.9%) of roughly 130,000 compounds were called active.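 How the source made its calls: active means signal ratio slope over the read window, or its plate-corrected B-score, at least 3 SD from the plate mean, either direction; inactive means the rest.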 The list comes from a sample in which actives are over-represented; it also holds similar structures and randomly drawn compounds.

For the assay, the target named is ATP-sensitive inward rectifier potassium channel 1 (Homo sapiens) (UniProt P48048). Put plainly: Kir1.1 channel activity modulation, library screen – cell-based, thallium flux, MLSMR library, primary screen (AID 1918).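 Further: B-score of the F/F0 ratio slope over 7 to 12 s after thallium.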 The note with it: Tet-inducible ROMK, thallium flux fluorescence; at 10 µM; actives lie on both sides.
ATP-sensitive inward rectifier potassium channel 1 (Homo sapiens), sequence (P48048 whole entry, looked up): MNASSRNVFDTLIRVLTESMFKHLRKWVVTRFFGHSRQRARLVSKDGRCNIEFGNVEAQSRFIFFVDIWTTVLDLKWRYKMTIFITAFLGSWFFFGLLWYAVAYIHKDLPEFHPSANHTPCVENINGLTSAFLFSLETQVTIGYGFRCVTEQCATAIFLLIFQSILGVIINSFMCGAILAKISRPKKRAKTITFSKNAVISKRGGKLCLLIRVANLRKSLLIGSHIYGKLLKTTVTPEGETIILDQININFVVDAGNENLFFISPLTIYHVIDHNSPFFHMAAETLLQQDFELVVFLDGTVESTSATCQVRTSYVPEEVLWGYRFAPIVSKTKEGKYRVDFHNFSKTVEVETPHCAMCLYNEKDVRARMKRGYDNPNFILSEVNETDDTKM
For `O=C(Nc1ccccc1-c1ccccc1)c1cccs1`, the B-score was -3.72 (active).
Take `O=C(N/N=C/c1ccc([N+](=O)[O-])cc1)c1c[nH]c2ccccc12`: the B-score was -0.0103 (inactive).
Turning to `CN(C)C(=O)c1cccn(Cc2cccc(C(F)(F)F)c2)c1=O`, the B-score is 0.481 (inactive).
As for `CCO/C=C1\C(=O)N(c2ccc(OCC)cc2)C(=O)c2ccccc21`, the B-score was -0.0391 (inactive).
For `CCS(=O)(=O)c1ccc(C(=O)NC)c(Cl)c1Cl` the value was 0.613 (inactive); for `COCCN(CCOC)C(=S)Nc1ccccc1Cl`, 0.00438 (inactive).
With `CCc1nc2ccccc2c(C(=O)NCc2ccc(OC)cc2)c1C`, the B-score is 0.0138 (inactive).
As to `CCOC(=O)Cc1csc(NC(=O)CSc2nc(C)cc(=O)[nH]2)n1`, the B-score is -0.406 (inactive).
Turning to `CN(C)CC(O)COc1ccc(C(C)(C)c2ccc(OCC(O)CN(C)C)cc2)cc1` (centres undefined), the B-score was -0.0221 (inactive).
The same measure for `CSc1ccc(CNCCN2CCOCC2)cc1`: -0.131 (inactive); for `CC1CCCN(S(=O)(=O)c2ccc(N(C(=O)c3cnccn3)C(C(=O)NC3CCCCC3)c3cccs3)cc2)C1` (centres undefined): -3.38 (active); for `O=C(CN1C(=O)NC2(CCCCCC2)C1=O)NC1CC1`: -0.159 (inactive).
On to `OCC1(Cc2ccccc2)CCN(Cc2cc3ccccc3o2)CC1`, for which the B-score was -2.42 (inactive).
`O=C(/C=C/c1ccc(N2CCOCC2)cc1)c1ccccc1`: the B-score is -3.77 (active).
As for `COc1cccc(C2Nc3cccc4cccc(c34)N2)c1`, the B-score is -0.051 (inactive).
For `Cc1ccc(C(=O)N2CCN(S(=O)(=O)N3CCOCC3)CC2)cc1` the value was -0.0164 (inactive); for `Cc1ccc(C)c(NC(=O)CCC(=O)N/N=C2/CC(=O)CC(C)(C)C2)c1`, -0.197 (inactive).
`Cc1cc(C)c(C(N)=O)c(Cl)n1`: the B-score is 0.133 (inactive).
`O=c1[nH]c(CSc2ccccc2)nc2c1oc1ccccc12`: the B-score is 0.176 (inactive).
`O=C(c1ccncc1)N1CCN(c2ccc3ccccc3n2)CC1`: the B-score was -0.138 (inactive).
The same measure for `S=C(NCc1ccc2c(c1)OCO2)NCc1ccco1`: -0.541 (inactive); for `O=C(NCc1ccc2c(c1)OCO2)c1ccc2c(c1)C(=O)N(CC1CCCO1)C2=O` (centres undefined): 0.455 (inactive).
For `O=C(CSc1nc2ccccc2o1)N/N=C/c1ccccc1C(=O)O`, the B-score is 0.754 (inactive).
Regarding `CCOC(=O)Cn1c(N)c(C(=O)OC)sc1=S`, the B-score was -0.216 (inactive).
As to `COc1ccc(C(=O)NC2CCN(C(=S)NCCc3ccccc3)CC2)cc1`, the B-score was -0.464 (inactive).
Take `Fc1cccc(CSc2nnc3ccc(-c4ccncc4)nn23)c1`: the B-score was 1.92 (inactive).
The same measure for `CC(=O)Oc1ccc(C)cc1N1C(=O)c2ccc(C(=O)O)cc2C1=O`: 0.575 (inactive); for `CCOC(=O)Cc1csc(NC(=O)CSc2ccc(Br)cc2)n1`: -2.72 (active).
Take `Cc1ccccc1N1CCN(CCCOc2ccc3c(C)cc(=O)oc3c2)CC1`: the B-score is -4.08 (active).
For `CN1/C(=C\C(=O)c2cccnc2Cl)C(C)(C)c2ccccc21` the value was 0.168 (inactive); for `COC(=O)COc1cccc2c(=O)n(CC(=O)NCCc3ccc(OC)c(OC)c3)ccc12`, -0.562 (inactive).
For `CC(C)(C)n1nnnc1C(c1ccc2ncccc2c1)N1CCSCC1` (centres undefined) the value was -0.18 (inactive).
Regarding `O=S(=O)(Nc1ncccn1)c1ccc(NS(=O)(=O)c2cccc(Cl)c2Cl)cc1`, the B-score is 0.305 (inactive).
`CC(C)(C)NC(=O)NC(=O)COC(=O)Cc1c(F)cccc1Cl`: the B-score was -0.0671 (inactive).
As to `Cc1ccc(S(=O)(=O)C2(S(=O)(=O)c3ccc(C)cc3)CCCC2)cc1`, the B-score is 3.4 (active).
In the case of `O=C(Nc1cccc(C(F)(F)F)c1)c1ccc(N2CCNCC2)c([N+](=O)[O-])c1`, the B-score is -4.07 (active).
Consider `[O-][n+]1c2c(nn1-c1ccc(Cl)c(Cl)c1)-c1nonc1CC2`, for which the B-score was -0.675 (inactive).
Take `CCCCNC(=O)c1ccc(-n2c(=S)[nH]c3ccccc3c2=O)cc1`: the B-score was 0.371 (inactive).
Take `CC(C)OCC(O)CN1CCN(C(c2ccccc2)c2ccccc2)CC1` (centres undefined): the B-score is -0.0404 (inactive).
For `Cc1ccccc1-n1nc(SCC(=O)O)sc1=S` the value was -0.00827 (inactive); for `N/C(=N\OC(=O)CCc1ccccc1)c1cccnc1`, 0.92 (inactive); for `Fc1ccc2[nH]c3c(N4CCSCC4)ncnc3c2c1`, -5.22 (active).
In the case of `CN(C)c1cc(-c2ccc(F)cc2)oc(=O)c1Cl`, the B-score was 0.334 (inactive).
Regarding `CCN(CC)C(=O)CN(c1cccc([N+](=O)[O-])c1)S(=O)(=O)c1ccccc1`, the B-score is 0.165 (inactive).
With `COc1ccc(CN(C(=O)c2cccs2)c2nccs2)cc1OC`, the B-score was 4.52 (active).
In the case of `O=C1CC(=O)Nc2cc(S(=O)(=O)N3CCN(c4cccc(C(F)(F)F)c4)CC3)ccc2N1`, the B-score is -0.0476 (inactive).
With `CN(NC(=O)c1ccccc1F)c1nc(C(F)(F)F)nc2ccccc12`, the B-score was 2.83 (active).
As for `COC(=O)Cn1cc(C(=O)c2cccs2)c2ccccc21`, the B-score was 0.201 (inactive).
For `CNC(=O)C(=O)N/N=C/c1ccccn1`, the B-score is 1.14 (inactive).
On to `CCOC(=O)C1CCN(C(=O)c2ccccc2N(C)S(=O)(=O)c2ccccc2)CC1`, for which the B-score is 0.0133 (inactive).
In the case of `CC(C)(C)CC(C)(C)NCC(O)COCCOc1ccc(Br)cc1` (centres undefined), the B-score was -3.09 (active).
For the compound `O=C(Cn1nc(CNc2ccc(Cl)cc2)[n+]2c1CCCCC2)c1ccc(Cl)cc1`, the B-score is -3.24 (active).
Turning to `O=C(N/N=C/c1ccc(OCC2COCCO2)cc1)c1ccc(Br)cc1` (centres undefined), the B-score was 0.0877 (inactive).
The same measure for `COc1ccc(-c2nc(CN3CCN(c4ncccn4)CC3)c(C)o2)cc1C`: -0.768 (inactive); for `CCn1c(/C=C/Nc2ccccc2)[n+](CC)c2ccc(C(=O)OCC(F)(F)F)cc21`: -3.51 (active); for `Cc1ccc(S(=O)(=O)N2CCC(N3CCCCCC3)CC2)cc1`: 0.651 (inactive).
On to `CCCC(=O)NC(=S)Nc1ccc(CN2CCOCC2)cc1`, for which the B-score was 0.069 (inactive).
For `CS(=O)(=O)N(Cc1ccccc1Cl)c1ccc(C(=O)NCc2cccnc2)cc1`, the B-score was -0.455 (inactive).
Regarding `CC(CC(=O)Nc1ccccc1)n1ccnc1` (centres undefined), the B-score was -0.543 (inactive).
The same measure for `COc1ccc(CCNC(=O)CC2SC(=Nc3cc(C)cc(C)c3)NC2=O)cc1OC` (centres undefined): -0.14 (inactive); for `CCOC(=O)C1=C(CSc2nccn2C)NC(=O)NC1c1ccc(OC)cc1` (centres undefined): 0.553 (inactive).
Regarding `O=C(N/C(=C\c1ccc(F)cc1)C(=O)N1CCCCCC1)c1ccccc1`, the B-score is 0.658 (inactive).
Consider `Cc1ccc2c(=O)oc(N(C)C)nc2c1`, for which the B-score was 2.36 (active).
Regarding `CCOC(=O)c1ccc(-c2ccc(C(=O)Nc3cccnc3)o2)cc1`, the B-score is 0.149 (inactive).
On to `CCOC(=O)C1CCCN(C(=O)COc2ccc(N(C)S(=O)(=O)c3ccc(C)cc3)cc2)C1` (centres undefined), for which the B-score was 0.882 (inactive).
As to `Cc1ccc(-c2csc(NNC(=O)c3ccccc3)n2)cc1`, the B-score was -0.0341 (inactive).
In the case of `O=C(NCc1nnc(SCC(=O)N2CCC(Cc3ccccc3)CC2)o1)c1ccco1`, the B-score is -0.765 (inactive).
For `Cc1ccc(CNC(=O)C2CCCN(S(C)(=O)=O)C2)cc1` (centres undefined), the B-score was 0.0583 (inactive).
The same measure for `CN(C)c1ccc(/C=C/C(=O)c2ccc(C(C)(C)C)cc2)cc1[N+](=O)[O-]`: -0.617 (inactive).
As to `CCOC(=O)Cc1csc(NC(=O)Nc2ccccc2)n1`, the B-score is 0.0709 (inactive).
With `CN(C)/C=C(/C(=O)c1ccc(Cl)c(Cl)c1)c1nnnn1-c1ccccc1`, the B-score is -2.28 (active).
With `C=CCn1c(COc2ccc(F)cc2)nnc1SCC(=O)Nc1cccc(S(N)(=O)=O)c1`, the B-score is 0.118 (inactive).
The same measure for `COc1ccc(CC(=O)Nc2cc(S(=O)(=O)N3CCCCC3)ccc2N2CCN(C)CC2)cc1`: 0.269 (inactive); for `COc1ccc(-c2[nH]ncc2CN(C)Cc2cc(C)[nH]n2)c(F)c1`: 0.139 (inactive); for `C=C(C)C1CC=C(C)/C(=N/NC(=O)CCCNc2cccc(C)c2)C1` (centres undefined): 1.1 (inactive).
With `CCn1cc(C(=O)Nc2cc(C)ccc2C)c(=O)c2ccc(C)nc21`, the B-score is 0.0033 (inactive).
The same measure for `O=C1c2cccc3c([N+](=O)[O-])ccc(c23)C(=O)N1CC1CCCO1` (centres undefined): -2.58 (active); for `CCc1ccc(C(=O)OCC(=O)Nc2cccc(S(=O)(=O)NC3=NCCCCC3)c2)cc1`: -1.41 (inactive).
Consider `COc1ccc(CC2(CO)CCN(Cc3cnn(C)c3)CC2)cc1`, for which the B-score is 0.221 (inactive).
The same measure for `Cc1cc(/C=N/NC(=O)c2cccnc2)c(C)n1CC(C)C`: 1.51 (inactive); for `CCCCc1nc(NCCN)c(C#N)c2c1CSC(C)(C)C2`: -3.92 (active); for `Cc1ccnc(SCC(N)=O)n1`: 0.191 (inactive).
For `CCCc1ccc(OCC(=O)NNC(=S)NC(=O)c2ccco2)cc1`, the B-score is 4.19 (active).
Take `O=C(CN1CCCCC1)Nc1ccccc1Cl`: the B-score is 1.02 (inactive).
`c1ccc(C2c3[nH]c4ccccc4c3CCN2Cc2cccn2-c2cccnc2)nc1` (centres undefined): the B-score was -0.00648 (inactive).
For `O=C(O)c1ccc(NC(=O)c2cccs2)cc1`, the B-score was -0.729 (inactive).
On to `O=C1C2C3C=CC(C3)C2C(=O)N1c1ccc(-c2nc3ccccc3c(=O)o2)cc1` (centres undefined), for which the B-score is -0.106 (inactive).
Regarding `CCCOc1ccc(C(=O)NCCc2ccccc2)cc1`, the B-score was 0.056 (inactive).
For the compound `CN(Cc1ccccc1)Cc1ccccc1F`, the B-score is 0.0291 (inactive).
The same measure for `N#C/C(=C\C1=C(N2CCOCC2)C(=C\c2ccccc2)/CC1)C(=O)Nc1ccccc1F`: -3.73 (active); for `O=C(O)CC(SCC(=O)Nc1ccc(Br)cc1)C(=O)O` (centres undefined): -0.193 (inactive).
`S=C(c1ccc(-c2ccccc2)o1)N1CCCCC1`: the B-score is -1.97 (inactive).
For `Cc1cccc(-n2c(SCC(=O)Nc3cccc(S(=O)(=O)NC4=NCCCCC4)c3)nc3ccccc3c2=O)c1C` the value was -5.4 (active); for `O=C(NC1CCCC1)C(c1ccccn1)N(C(=O)c1csnn1)C1CCCC1` (centres undefined), 0.761 (inactive).
